Design in all cases: scale not given: direction of the effect not stated beside the values
The target of assay [1] is Protein translocase subunit SecA (Escherichia coli (strain K12)) (UniProt P10408). The assay can be described thus: Assay to Identify E. coli SecA ATPase Inhibitors. It is filed as functional. The note with it: 30 µM.
In assay [2] the target is T1, Ubiquitin-activating enzyme e1, putative (Leishmania donovani (strain BPK282A1)) (UniProt E9BSI1).
T1 sequence (whole entry): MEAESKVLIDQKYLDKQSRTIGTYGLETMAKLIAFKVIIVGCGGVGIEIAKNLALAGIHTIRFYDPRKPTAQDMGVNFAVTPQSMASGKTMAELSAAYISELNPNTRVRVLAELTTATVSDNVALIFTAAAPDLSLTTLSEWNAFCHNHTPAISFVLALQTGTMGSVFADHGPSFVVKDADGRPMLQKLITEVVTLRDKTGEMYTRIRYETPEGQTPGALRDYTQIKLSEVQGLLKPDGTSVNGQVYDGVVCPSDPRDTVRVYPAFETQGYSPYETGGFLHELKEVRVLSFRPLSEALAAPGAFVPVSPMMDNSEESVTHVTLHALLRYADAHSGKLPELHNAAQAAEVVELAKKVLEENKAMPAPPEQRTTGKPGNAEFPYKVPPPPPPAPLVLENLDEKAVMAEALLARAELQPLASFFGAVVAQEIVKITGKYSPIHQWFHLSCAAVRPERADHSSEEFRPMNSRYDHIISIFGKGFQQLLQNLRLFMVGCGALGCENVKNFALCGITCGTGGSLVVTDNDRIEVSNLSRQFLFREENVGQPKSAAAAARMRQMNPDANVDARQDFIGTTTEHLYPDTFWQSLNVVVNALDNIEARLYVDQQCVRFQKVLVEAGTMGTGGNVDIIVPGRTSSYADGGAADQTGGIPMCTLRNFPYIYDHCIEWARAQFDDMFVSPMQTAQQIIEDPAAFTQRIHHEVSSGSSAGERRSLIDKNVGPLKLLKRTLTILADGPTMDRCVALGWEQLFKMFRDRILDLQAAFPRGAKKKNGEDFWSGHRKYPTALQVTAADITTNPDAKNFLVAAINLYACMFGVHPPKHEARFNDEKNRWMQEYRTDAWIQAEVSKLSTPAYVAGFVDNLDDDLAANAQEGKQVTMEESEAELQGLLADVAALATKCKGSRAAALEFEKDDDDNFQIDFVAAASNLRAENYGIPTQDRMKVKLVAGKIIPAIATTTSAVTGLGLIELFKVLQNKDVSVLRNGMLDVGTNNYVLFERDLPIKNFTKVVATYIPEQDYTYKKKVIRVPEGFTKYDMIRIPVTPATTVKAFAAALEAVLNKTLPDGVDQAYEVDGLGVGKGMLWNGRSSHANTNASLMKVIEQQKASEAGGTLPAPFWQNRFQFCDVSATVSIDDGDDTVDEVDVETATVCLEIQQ
Put plainly: Leishmania donovani Ubiquitin Activating Enzyme (LdE1). It is filed as functional. The note with it: 30 µM.

For assay [3], the target named is AMP-activated protein kinase, AMPK (Homo sapiens) (UniProt P54646+O43741+P54619+Q9UGJ0+Q9Y478+Q13131+Q9UGI9). The assay can be described thus: AMP-dependent Kinase enzyme assay. An in vitro enzyme assay that detects ADP turnover that is directly proportional to AMPK activity. This uses naive AMPK that is activated during the assay with MK-8722. It is filed as functional. Particulars: 30 µM.

Assay [4] concerns the target Sialic acid-binding Ig-like lectin 9 (Homo sapiens) (UniProt Q9Y336). The assay can be described thus: Hs-Siglec9 ALPHAscreen SOP 20170721. The note with it: 10 µM. (In general: Alpha assays give light when donor and acceptor beads are brought close together.)
The test system of the next assay is Trypanosoma cruzi. The assay can be described thus: Trypanosoma cruzi phosphomannomutase and mannose-1-phosphate guanylyltransferase assay. It is filed as functional. The note with it: 10 µM.
For assay [5], the target named is T2, Arginase-2, mitochondrial (Homo sapiens) (UniProt P78540).
T2 sequence (whole entry): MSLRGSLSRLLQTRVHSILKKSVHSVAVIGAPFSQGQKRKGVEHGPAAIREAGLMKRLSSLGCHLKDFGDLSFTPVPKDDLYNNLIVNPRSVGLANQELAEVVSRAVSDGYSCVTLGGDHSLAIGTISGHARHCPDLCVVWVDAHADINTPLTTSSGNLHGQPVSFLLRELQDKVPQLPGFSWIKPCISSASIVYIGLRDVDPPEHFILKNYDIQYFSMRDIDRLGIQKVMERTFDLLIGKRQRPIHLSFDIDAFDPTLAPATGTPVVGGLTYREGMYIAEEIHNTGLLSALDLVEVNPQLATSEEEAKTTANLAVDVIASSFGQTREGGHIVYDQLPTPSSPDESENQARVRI
The assay can be described thus: in vitro enzyme assay to detect the production of urea directly proportional to the activity of Arginase II. Note: in the data most compounds retested in dose-response had high values. The class given is functional. Particulars: 33.3 µM.

Assay [6] deals with T3, Proteasome subunit beta (Trypanosoma cruzi) (UniProt O96673).
T3 sequence (whole entry): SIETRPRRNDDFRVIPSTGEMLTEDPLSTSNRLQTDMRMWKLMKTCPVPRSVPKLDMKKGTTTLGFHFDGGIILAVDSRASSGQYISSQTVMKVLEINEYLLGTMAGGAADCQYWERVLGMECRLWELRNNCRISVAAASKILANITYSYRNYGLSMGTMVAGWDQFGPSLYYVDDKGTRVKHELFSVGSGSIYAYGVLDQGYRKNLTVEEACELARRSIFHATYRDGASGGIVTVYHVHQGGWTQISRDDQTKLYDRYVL
The assay can be described thus: Trypanosoma cruzi proteasome chymotrypsin-like activity (TcProtChymo) assay. Note: in the data most compounds retested in dose-response had high values. Particulars: 9.37 µM. The class given is functional.

For another assay, the species on record is Homo sapiens. Put plainly: To identify inhibition of the IFN signalling (Jak-Stat) pathway via expression of an eGFP reporter gene under the control of an IFN-stimulated response element (ISRE) containing MxA promoter. It is filed as functional. The note with it: 30 µM. In general terms: A reporter such as luciferase makes a cellular process visible.
In assay [7] the target is T4, Tyrosyl-tRNA synthetase, putative (Trypanosoma cruzi (strain CL Brener)) (UniProt Q4DSP6).
T4 sequence (whole entry): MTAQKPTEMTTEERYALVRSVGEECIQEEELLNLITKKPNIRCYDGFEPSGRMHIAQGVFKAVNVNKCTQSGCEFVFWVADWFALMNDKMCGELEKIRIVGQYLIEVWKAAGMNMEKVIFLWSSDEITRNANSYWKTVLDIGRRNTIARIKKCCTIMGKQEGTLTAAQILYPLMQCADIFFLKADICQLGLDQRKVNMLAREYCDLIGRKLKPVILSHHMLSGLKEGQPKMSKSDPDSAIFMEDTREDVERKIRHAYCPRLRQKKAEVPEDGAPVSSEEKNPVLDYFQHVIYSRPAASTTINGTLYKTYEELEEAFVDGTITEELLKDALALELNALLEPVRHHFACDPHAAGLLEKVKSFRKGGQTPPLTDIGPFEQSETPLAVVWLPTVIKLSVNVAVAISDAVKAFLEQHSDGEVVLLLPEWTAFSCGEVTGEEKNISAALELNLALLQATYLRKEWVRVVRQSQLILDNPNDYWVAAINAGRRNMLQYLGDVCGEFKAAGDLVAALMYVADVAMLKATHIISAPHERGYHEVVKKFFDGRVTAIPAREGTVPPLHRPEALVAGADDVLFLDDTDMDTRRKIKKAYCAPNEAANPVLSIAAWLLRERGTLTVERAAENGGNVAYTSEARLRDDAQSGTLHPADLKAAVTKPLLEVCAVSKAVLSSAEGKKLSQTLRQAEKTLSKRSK
The assay can be described thus: Trypanosoma cruzi tyrosyl tRNA synthetase (TcYRS) _High Tyrosine SOP. Note: in the data most compounds retested in dose-response had high values. It is filed as functional. Particulars: 30 µM.

The target in assay [8] is T4, Tyrosyl-tRNA synthetase, putative (Trypanosoma cruzi (strain CL Brener)). The assay can be described thus: Trypanosoma cruzi tyrosyl tRNA synthetase (TcYRS) SOP. The note with it: 30 µM. The class given is functional.
Assay [9] deals with Chromo domain-containing protein 1 (Saccharomyces cerevisiae (strain ATCC 204508 / S288c) (Baker's yeast)) (UniProt P32657). Put plainly: ScCHD-1 Enzyme Inhibition Assay. Note: in the data most compounds retested in dose-response had high values. The class given is functional. Particulars: 30 µM.

This is an account of results in ChEMBL document CHEMBL3988442, “University of Dundee, Small-Polar-MMV Screening Library” (2021).

For some of these results: Measured potencies and affinities stand elsewhere.

Sequence of Sialic acid-binding Ig-like lectin 9 (Homo sapiens) (Q9Y336 whole entry): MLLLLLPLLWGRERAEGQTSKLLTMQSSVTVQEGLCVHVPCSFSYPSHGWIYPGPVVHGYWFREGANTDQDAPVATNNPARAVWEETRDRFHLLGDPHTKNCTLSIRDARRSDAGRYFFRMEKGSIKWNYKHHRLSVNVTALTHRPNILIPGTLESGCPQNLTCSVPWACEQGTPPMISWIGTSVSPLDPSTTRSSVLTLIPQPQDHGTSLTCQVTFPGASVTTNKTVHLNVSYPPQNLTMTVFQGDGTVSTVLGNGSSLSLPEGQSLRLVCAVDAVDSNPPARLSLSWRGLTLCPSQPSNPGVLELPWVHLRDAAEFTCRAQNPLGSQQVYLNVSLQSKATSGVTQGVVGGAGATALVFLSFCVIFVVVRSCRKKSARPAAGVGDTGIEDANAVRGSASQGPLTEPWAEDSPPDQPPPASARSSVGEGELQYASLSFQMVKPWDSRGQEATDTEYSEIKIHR
Sequence of Chromo domain-containing protein 1 (Saccharomyces cerevisiae (strain ATCC 204508 / S288c) (Baker's yeast)) (P32657 whole entry, the tested form may be a part): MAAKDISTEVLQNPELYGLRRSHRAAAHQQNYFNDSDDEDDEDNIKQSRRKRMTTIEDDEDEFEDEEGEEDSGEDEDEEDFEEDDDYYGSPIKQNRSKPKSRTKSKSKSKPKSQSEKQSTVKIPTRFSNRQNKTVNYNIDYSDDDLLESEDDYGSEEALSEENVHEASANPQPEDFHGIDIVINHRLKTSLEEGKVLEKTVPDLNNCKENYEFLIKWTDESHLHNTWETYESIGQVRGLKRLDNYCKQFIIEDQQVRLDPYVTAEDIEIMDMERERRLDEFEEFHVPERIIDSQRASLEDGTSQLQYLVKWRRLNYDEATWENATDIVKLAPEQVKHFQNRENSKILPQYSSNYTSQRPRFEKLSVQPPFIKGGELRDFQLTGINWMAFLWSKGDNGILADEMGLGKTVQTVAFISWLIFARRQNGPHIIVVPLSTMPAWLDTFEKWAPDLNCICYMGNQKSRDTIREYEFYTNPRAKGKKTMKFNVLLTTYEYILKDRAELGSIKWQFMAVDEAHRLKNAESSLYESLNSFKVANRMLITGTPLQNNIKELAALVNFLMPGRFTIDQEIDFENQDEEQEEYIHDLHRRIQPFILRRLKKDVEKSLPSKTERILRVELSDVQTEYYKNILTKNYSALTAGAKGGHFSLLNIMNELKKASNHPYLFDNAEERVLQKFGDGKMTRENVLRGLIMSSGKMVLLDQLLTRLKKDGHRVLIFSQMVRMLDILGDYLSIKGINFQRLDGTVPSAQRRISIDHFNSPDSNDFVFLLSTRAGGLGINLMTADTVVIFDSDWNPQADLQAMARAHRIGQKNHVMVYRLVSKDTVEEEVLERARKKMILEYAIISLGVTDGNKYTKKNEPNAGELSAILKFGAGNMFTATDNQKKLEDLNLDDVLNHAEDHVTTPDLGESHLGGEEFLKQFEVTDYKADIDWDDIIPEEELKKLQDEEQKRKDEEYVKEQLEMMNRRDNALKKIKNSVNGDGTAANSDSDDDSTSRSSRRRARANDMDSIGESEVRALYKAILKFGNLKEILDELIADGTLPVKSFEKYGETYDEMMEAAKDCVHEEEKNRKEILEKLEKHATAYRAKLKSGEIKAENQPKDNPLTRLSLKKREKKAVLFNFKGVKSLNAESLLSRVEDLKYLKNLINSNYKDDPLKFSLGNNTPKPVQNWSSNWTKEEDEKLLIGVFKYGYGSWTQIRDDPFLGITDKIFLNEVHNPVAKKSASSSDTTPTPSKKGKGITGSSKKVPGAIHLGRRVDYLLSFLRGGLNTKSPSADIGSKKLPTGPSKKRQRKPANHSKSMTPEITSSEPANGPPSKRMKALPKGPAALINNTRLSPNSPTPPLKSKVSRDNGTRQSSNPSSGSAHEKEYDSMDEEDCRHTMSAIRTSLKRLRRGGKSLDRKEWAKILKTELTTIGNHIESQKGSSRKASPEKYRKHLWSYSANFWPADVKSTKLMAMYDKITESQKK
Sequence of Protein translocase subunit SecA (Escherichia coli (strain K12)) (P10408 whole entry): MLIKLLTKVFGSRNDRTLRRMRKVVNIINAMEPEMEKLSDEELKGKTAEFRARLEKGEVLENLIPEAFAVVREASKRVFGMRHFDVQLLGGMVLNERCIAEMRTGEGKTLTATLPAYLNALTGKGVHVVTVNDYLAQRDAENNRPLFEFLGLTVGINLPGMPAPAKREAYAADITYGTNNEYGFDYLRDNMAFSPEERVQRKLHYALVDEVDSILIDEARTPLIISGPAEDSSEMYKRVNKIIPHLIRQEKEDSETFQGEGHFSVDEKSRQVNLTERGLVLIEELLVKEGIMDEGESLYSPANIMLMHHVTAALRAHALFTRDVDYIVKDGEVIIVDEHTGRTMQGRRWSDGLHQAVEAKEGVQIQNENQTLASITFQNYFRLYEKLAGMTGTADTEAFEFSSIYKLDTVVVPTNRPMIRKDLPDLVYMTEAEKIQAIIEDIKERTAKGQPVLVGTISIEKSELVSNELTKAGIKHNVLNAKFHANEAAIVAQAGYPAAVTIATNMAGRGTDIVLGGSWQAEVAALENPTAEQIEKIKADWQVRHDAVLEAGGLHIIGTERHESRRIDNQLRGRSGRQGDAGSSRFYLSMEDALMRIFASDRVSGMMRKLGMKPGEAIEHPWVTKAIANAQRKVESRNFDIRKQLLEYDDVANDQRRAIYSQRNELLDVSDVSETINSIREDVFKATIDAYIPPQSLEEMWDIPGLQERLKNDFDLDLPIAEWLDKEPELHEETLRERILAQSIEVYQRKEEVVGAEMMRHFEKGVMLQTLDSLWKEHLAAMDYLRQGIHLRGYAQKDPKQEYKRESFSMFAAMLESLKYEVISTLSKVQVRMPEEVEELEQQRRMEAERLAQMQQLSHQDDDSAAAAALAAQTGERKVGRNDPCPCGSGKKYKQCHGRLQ

Consider `Cc1ccc(C)c(C(=O)CN2C(=O)c3ccccc3CS2(=O)=O)c1`, for which the Percent Effect in [1] is -0.543%; in assay [2] it was -2.7%; in assay [3] it was -3.5%; in assay [4], 9.17%; with Trypanosoma cruzi, 5.79%; in [5], 0%. For the same molecule, the Percent Effect in assay [6] was 18.1%; in the assay listed under Homo sapiens it was 12%; in assay [7], -36.5%; in assay [8] it was -41.5%; in [9] it was 22.1%.
For `CS(=O)(=O)NC1CCCN(C(=O)NCc2cc[nH]n2)C1` (stereo unspecified), the Percent Effect in assay [1] was -5.06%; in [2], -31.2%; in assay [3] it was -5.48%; in assay [4] it was -13.5%; in the assay with Trypanosoma cruzi it was 5%; in assay [5], -6.11%. For the same molecule, the Percent Effect in assay [6] was 17.1%; in the assay listed under Homo sapiens, -0.514%; in assay [7] it was 8.57%; in assay [8], 21.2%; in assay [9], -16.2%.
For the molecule `CC(=O)N1CCCN(C(=O)c2oc(Br)cc2C)CC1`, the Percent Effect in assay [1] is -0.989%; in [2], 10.8%; in assay [3], -1.11%; in [4] it was 15.2%; in the assay with Trypanosoma cruzi, 2.12%; in assay [5], 6.19%. Besides, the Percent Effect was 21.4% in assay [6]; 4.33% in the assay listed under Homo sapiens; 2.65% in assay [7]; 17.1% in assay [8]; -7.7% in assay [9].
Regarding `CCc1ncc2c(n1)CN(Cc1nc(-c3ccsc3)no1)CC2`, the Percent Effect in assay [1] is -3.47%; in assay [2], -18.4%; in assay [3] it was -15.2%; in assay [4], -3.23%; in the assay on Trypanosoma cruzi it was -1.77%; in assay [5], -0.719%. The Percent Effect was 7.02% in assay [6]; -16.8% in the assay filed under Homo sapiens; 9.36% in [7]; -1.24% in assay [8]; 8.2% in [9].
In the case of `O=C(c1ccccn1)N1CCn2cnc(COCC3CC3)c2C1`, the Percent Effect in assay [1] is -2.21%; in assay [2], 0%; in assay [3] it was 3.19%; in [4], 4.7%; in the assay on Trypanosoma cruzi it was -2.86%; in [5], 3.23%. Further, the Percent Effect is 9.57% in assay [6]; -0.697% in the assay listed under Homo sapiens; -10.6% in [7]; -16.7% in [8]; -11% in [9].
As for `CCc1nccn1C1CCCN(C(=O)c2cnn(C)c2C2CC2)C1` (stereo unspecified), the Percent Effect in [1] was -5.61%; in assay [2], 8.11%; in assay [3], -0.679%; in assay [4], 1.6%; in the assay with Trypanosoma cruzi, -6.51%; in [5], -4.41%. Also, the Percent Effect in assay [6] was 6.49%; in the assay listed under Homo sapiens, 23.9%; in [7] it was 3.45%; in assay [8], 6.17%; in assay [9], -2.99%.
For the molecule `Cc1ccoc1C(=O)N1CC[C@H]2O[C@@H](C)C[C@H]2C1`, the Percent Effect is -5.4% in [1]; 21.3% in [2]; -6.43% in [3]; 2.33% in assay [4]; 5.6% in the assay with Trypanosoma cruzi; -45.3% in assay [5]. Further, the Percent Effect in assay [6] is 9.06%; in the assay listed under Homo sapiens it was 2.95%; in assay [7], 8.33%; in assay [8], 22.5%; in assay [9], -8.54%.
Turning to `N#Cc1cc(NS(=O)(=O)c2ccc(C(=O)O)cc2F)ccc1F`, the Percent Effect was -2.74% in assay [1]; -13.5% in assay [2]; -2.89% in [3]; 0.735% in assay [4]; -0.472% with Trypanosoma cruzi; 4.41% in [5]. Besides, the Percent Effect in [6] is -3.24%; in the assay filed under Homo sapiens, -0.301%; in [7] it was 0.493%; in [8], 1.24%; in assay [9], -0.823%.
On to `Cc1cnn(CCNCCCOc2ccccc2)c1`, for which the Percent Effect was 1.02% in assay [1]; -21.1% in assay [2]; -5.54% in assay [3]; 5.86% in [4]; 3.27% in the assay on Trypanosoma cruzi; 1.08% in assay [5]. The Percent Effect in assay [6] was 6.85%; in the assay listed under Homo sapiens, -25%; in assay [7] it was 6.4%; in assay [8] it was 3.7%; in [9], -0.782%.
In the case of `CCc1noc(C(C)N(C)CC(=O)Nc2cccc(C)n2)n1` (stereo unspecified), the Percent Effect in [1] was 0.372%; in [2] it was 0%; in [3] it was 5.73%; in [4] it was 0.963%; in the assay with Trypanosoma cruzi, -0.979%; in assay [5], 0.909%. Further, the Percent Effect in assay [6] was 7.28%; in the assay listed under Homo sapiens it was 0.0607%; in assay [7], -1.07%; in assay [8], 0%; in [9], 2.92%.
`Cc1cnn(CC2CCCCN2CC(=O)Nc2c(C)n[nH]c2C)c1` (stereo unspecified): the Percent Effect in assay [1] was -3.93%; in [2], 6.33%; in assay [3], 8.13%; in assay [4], 0.215%; in the assay on Trypanosoma cruzi, -4.62%; in [5], -5.81%. Further, the Percent Effect in assay [6] is 6.86%; in the assay listed under Homo sapiens, 16.1%; in [7], 1.04%; in [8], 10.1%; in [9], -14.4%.
